Assay outcomes as filed in PubChem.
Hits are enriched below; roughly 2.4% of the tested compounds scored in any of these assays.
CHO-K1 Ca PAM = nonselective calcium activators in parental CHO-K1 cells, primary screen, counter-screen for M1 PAM project, cell-based, Fluo-8 calcium fluorescence, full deck, 1536-well | 360,000 compounds, 0.02% hits | AID 602247, 2012 | activation, % at 3 µM | ATP EC20; 0% at ATP EC20, 100% at ATP max;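 active means activation above the run cutoff, the mean activation of all test compounds plus 3 SD, cut at about 40% in these data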;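 further: peak over basal fluorescence ratio in a 140 s read after ATP addition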
M1 antag = human M1 muscarinic receptor antagonists, primary screen, CHO-K1 cells, Fluo-8 calcium fluorescence, 1536-well. Muscarinic acetylcholine receptor M1 (Homo sapiens), P11229. CHO-K1 hM1, ACh EC80 antagonist. inhibition, % at 3 µM. 360,000 compounds, 1.3% hits;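 active means percent inhibition above its own plate's cutoff, namely the mean of that plate's compound wells plus 3 SD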;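 further: peak over basal fluorescence ratio during 140 s after agonist addition; 0% = ACh EC80 plus DMSO and 100% = DMSO alone without agonist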
Target sequence (P11229 whole entry, looked up): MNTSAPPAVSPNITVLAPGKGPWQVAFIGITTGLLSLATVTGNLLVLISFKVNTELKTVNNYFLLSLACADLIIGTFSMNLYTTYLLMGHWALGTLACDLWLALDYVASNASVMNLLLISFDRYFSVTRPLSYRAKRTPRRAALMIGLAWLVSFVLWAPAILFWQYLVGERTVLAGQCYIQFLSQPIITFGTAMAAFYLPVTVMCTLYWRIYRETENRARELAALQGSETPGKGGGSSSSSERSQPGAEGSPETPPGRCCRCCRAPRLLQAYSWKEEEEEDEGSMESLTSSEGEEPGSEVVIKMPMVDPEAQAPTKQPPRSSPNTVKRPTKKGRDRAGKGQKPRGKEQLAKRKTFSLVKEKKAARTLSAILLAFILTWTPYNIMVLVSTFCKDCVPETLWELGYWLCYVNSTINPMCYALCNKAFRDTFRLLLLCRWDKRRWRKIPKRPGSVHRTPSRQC
CHRM1 PAM = human M1 muscarinic receptor positive allosteric modulators, primary screen, CHO-K1 cells, Fluo-8 calcium fluorescence, 1536-well; Muscarinic acetylcholine receptor M1 (Homo sapiens), P11229; CHO-K1 hM1, ACh EC20; 0% = ACh EC20, 100% = maximal ACh; activation, % at 3 µM; 360,000 compounds, 0.088% hits; AID 588819, 2011; in the data active means activation above about 19%, passing the limit was not always enough
M1 ag parental = counter-screen for M1 agonists: effect in parental CHO-K1 cells | Fluo-8 calcium fluorescence; scaled to maximal ATP response, vehicle zero | activation, % at 3 µM | 360,000 compounds, 0.48% hits; in the data active means activation above about 15%;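 further: untransfected CHO-K1 host cells lacking M1 receptor as counterscreen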
CHO-K1 Ca antag = M1 antagonist counterscreen hit in parental CHO-K1 cells; inhibition, % at 3 µM; AID 602250; 360,000 compounds, 0.6% hits; ATP-induced calcium, Fluo-8 fluorescence;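 active means inhibition above a per-plate cutoff, the plate's mean sample inhibition plus 3 SD, cut at about 24% in these data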;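 further: 0% = DMSO plus EC80 ATP and 100% = DMSO alone without ATP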
CHRM1 agonist = human M1 muscarinic receptor agonists, primary screen, Fluo-8 calcium fluorescence, CHO-K1 cells, HTS; Muscarinic acetylcholine receptor M1 (Homo sapiens), P11229; CHO-K1 hM1, agonist mode; 0% DMSO, 100% acetylcholine EC100; activation, % at 3 µM; 360,000 compounds, 0.33% hits; AID 588814, 2011;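 active means activation above the run's mean compound activation plus 3 SD, cut at about 16% in these data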;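 further: peak over basal fluorescence ratio within a 140 s kinetic read after compound addition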
* marks the source's active call; other numbers are inactive results; . = no result shown.

SMILES	CHO-K1 Ca PAM	M1 antag	CHRM1 PAM	M1 ag parental	CHO-K1 Ca antag	CHRM1 agonist
COc1ccc2[nH]c3c(c2c1)CCN1C(=O)C(CC(=O)NCc2ccc(OC)c(OC)c2)C[C@H](C(=O)N2CCCCC2)[C@@]31CCc1ccccc1 (stereo partly specified)	26	-20	1	1	-28	-2
Cc1cc(C)c2c(CN3CCN(Cc4ccccc4)CC3)cc(=O)oc2c1	-4	28	-20	17*	-2	-1
S=C(Nc1ccc(Cl)c(Cl)c1)NC1CCCCC1	2	44*	-29	23*	13	-4
Cc1cccc(NC(=O)C(C)Sc2ncnc3sccc23)c1 (stereo unspecified)	12	-5	-9	6	-16	-4
CC(C)(C)c1ccc(C(=O)N2CCC(=O)N([C@H](COCc3ccccc3)Cc3ccccc3)CC2)cc1	-6	.	.	5	6	.
COc1ccc(/C=C/C(=O)NNc2c(F)c(F)cc(F)c2F)cc1OC	-7	7	2	0	25*	0
COCCNc1nc(NCc2ccccc2OC)c2sccc2n1	12	-5	-1	7	-14	-3
CCCOc1ccc(/C=N/NC(=O)c2ccc3c(c2)OCO3)c(OCCC)c1	-8	-28	32*	0	-12	4
CCn1cc(S(=O)(=O)CC(=O)Nc2cc(C)on2)c2ccccc21	16	18	-5	1	-3	-1
COc1ccc(F)cc1C(=O)C1CCCN(Cc2cccn2-c2cccnc2)C1 (stereo unspecified)	12	-10	0	2	-3	-8
Cc1c(C=C(C#N)c2ccc([N+](=O)[O-])cc2)c(=O)n(-c2ccccc2)n1C	9	30*	-21	0	-9	-7
CC[N+](CC)(CC#Cc1ccccc1)CC(=O)c1ccc(Cl)cc1	4	35*	-25	1	-6	-12
CC(=O)N1c2ccccc2Sc2ccc3ccccc3c21	21	-7	2	1	-6	-7
NC(=O)c1ccsc1NC(=O)COC(=O)c1cccnc1Cl	-13	-1	-5	2	-6	0
O=C(C1CCCCC1)N1CCC2CC1c1cc(-c3ccc4c(c3)OCO4)ccc12 (stereo unspecified)	13	35*	-18	4	16	-5
COC(CNC(=O)C1CCN(S(=O)(=O)c2cccc3nsnc23)CC1)OC	28	-8	9	2	-22	-3
Cc1cc2nsnc2c(S(=O)(=O)N2CCN(C)CC2)c1C	10	-4	6	1	-8	-2
CC1CN(C(=O)COC(=O)c2ccc(Cl)c(S(=O)(=O)N3CCCCC3)c2)CC(C)O1 (stereo unspecified)	13	-10	13	20*	7	-10
COC(=O)CNC(=S)NC(=O)c1ccc(C(C)(C)C)cc1	7	72*	-24	0	-6	-7
CCN(CC)C(=O)c1cccc(-c2csc(C(C)(O)c3ccc(OC)cc3)n2)c1 (stereo unspecified)	-12	46*	-28	11	14	6
O=C(CCN1CCN(C(c2ccccc2)c2ccccc2)CC1)N/N=C/c1ccc(O)cc1	10	37*	-27	2	-3	-11
CCN(CC)c1ccc2cc(C(C)=O)c(=O)oc2c1	9	-23	1	8	-2	13
Cc1cc2cc(CNC(=O)c3cccc([N+](=O)[O-])c3)ccc2n1C	5	-6	3	0	15	-7
C=CCC(O)(CCN1CCCCC1)c1ccccc1 (stereo unspecified)	7	98*	-22	0	-14	-5
CC1CN(C(=O)COc2ccc3c(-c4ccccc4)cc(=O)oc3c2)CC(C)O1 (stereo unspecified)	-11	29*	-14	1	-10	-2
SMILES	CHO-K1 Ca PAM	M1 antag	CHRM1 PAM	M1 ag parental	CHO-K1 Ca antag	CHRM1 agonist
CCN1CCN(C(C(=O)NC2CCCCC2)c2ccnc3ccccc23)CC1 (stereo unspecified)	10	-22	4	1	-14	-5
COCCNC(=S)N1CCC(C(=O)c2ccc(F)cc2)CC1	6	-18	18	1	-9	3
Nc1c(Cl)ncnc1N/N=C/c1cccc(O)c1	14	-7	3	0	-5	-5
COc1ccc(C2CC=C(C(C)=O)CN2S(=O)(=O)c2ccccc2)cc1 (stereo unspecified)	7	-7	13	2	24*	-5
C=CC[C@@H](CC(=O)N[C@@H](CO)Cc1ccccc1)C(=O)NC[C@H](OC(=O)[C@@H](CC=C)Cc1ccc(F)cc1)c1ccccc1	6	19	-9	3	-11	-3
C=CCOc1cccc(C(=O)N2CCCC(Nc3ccc4c(c3)OCCO4)C2)c1 (stereo unspecified)	-11	-14	-3	1	57*	-2
CS(=O)(=O)c1ccc(-c2csc(-c3cccnc3)n2)cc1	1	-5	8	2	-10	-4
O=C(O)c1ccc(N2C(=O)c3ccccc3C2=O)cc1[N+](=O)[O-]	4	-6	8	0	9	1
Cc1ccc(CNC(=O)C2COc3ccccc3O2)cc1 (stereo unspecified)	7	9	1	0	-12	-2
O=C(Nc1cccnc1)Nc1ccc(F)c(Cl)c1	6	9	-14	16*	-6	9
N#Cc1ccc(NC(=O)Nc2ccc(Cl)cc2)cc1	8	32*	-13	14	26*	9
Cn1c(=O)c2cc(NC(=O)NCc3ccc(F)cc3)ccc2n1Cc1cccc(C(F)(F)F)c1	-2	-4	1	2	1	-3
CN(Cc1ccccc1)C(=O)CN1CCN(C(c2ccccc2)c2ccccc2)CC1	12	86*	-20	1	-6	1
N=c1c2c(n(Cc3ccc(Cl)c(Cl)c3)c3c1CCC3)CCCC2	22	20	-16	1	-4	-4
CC(=O)Nc1ccc(-n2c(=O)c3ccccc3c3ccccc3c2=O)cc1	0	-6	5	0	-14	-1
COC(=O)[C@]1(Cc2ccccc2)N[C@H](CN(C)S(=O)(=O)c2ccc(C(C)(C)C)cc2)[C@@H]2C(=O)N(Cc3ccccc3)C(=O)[C@@H]21	-6	-11	8	0	-4	-2
O=C1c2ccccc2-c2n[nH]c(=O)c3ccc(N4CCCCC4)c1c23	21	-10	8	0	-6	-15
COc1ccccc1CNC(=O)c1ccccc1OCc1ccc(F)cc1	44*	7	-15	42*	-10	0
COc1ccc(C(CC(=O)O)NS(=O)(=O)c2ccc3c(c2)N(C(C)=O)CC(C)O3)cc1 (stereo unspecified)	16	0	7	0	-7	-2
